# Data reported in PubChem BioAssay (Tox21).
# Values without a mark were called inactive. Inconclusive results are not listed. Where a call stands in place of a potency, no number is given. Active and inactive are the calls of the source. Calls come from the whole dose curve; as a rule, active = well fitted curve in the direction sought with a large enough effect in the repeat runs; inconclusive = weak or mixed curves; inactive = no such curve, though single readings can be large; an effect the other way counts as inactive or inconclusive.
# Tests used:
# [1] = Caspase-3/7 induction in CHO-K1 cells by small molecules, qHTS assay (AID 1346980); note: nearly all actives have a fitted effect of over 15% in size; note: potency is the fitted concentration of half-maximal effect
# Outline: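 Wild-type CHO-K1 cells exposed to compounds for 17hr at 37 C, 5% CO2. Caspase-3/7 activity then measured by Caspase-Glo 3/7 luminescence after 30min at room temperature.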
# [2] = Caspase-3/7 induction in HepG2 cells by small molecules, qHTS cell viability counter screen (AID 1346981); note: nearly all actives have a fitted effect of over 30% in size; note: potency is the fitted concentration of half-maximal effect; for activity change, negative = cytotoxicity: series mostly up to about 92 µM
# Outline: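 Steps: seed 2,000 HepG2 cells per well; incubate 5 hr at 37 C; pin-add compounds in DMSO; incubate 16 hr; add CellTiter-Fluor; after 1 hr at 37 C and 5% CO2, read fluorescence.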
# [3] = target: Nuclear receptor subfamily 1 group I member 2 (Homo sapiens) (UniProt O75469); test: Human pregnane X receptor (PXR) small molecule agonists, qHTS assay (AID 1346982); note: nearly all actives have a fitted effect of over 35% in size; note: potency is the fitted concentration of half-maximal effect
# Chain of Nuclear receptor subfamily 1 group I member 2 (Homo sapiens) (O75469 whole entry, looked up): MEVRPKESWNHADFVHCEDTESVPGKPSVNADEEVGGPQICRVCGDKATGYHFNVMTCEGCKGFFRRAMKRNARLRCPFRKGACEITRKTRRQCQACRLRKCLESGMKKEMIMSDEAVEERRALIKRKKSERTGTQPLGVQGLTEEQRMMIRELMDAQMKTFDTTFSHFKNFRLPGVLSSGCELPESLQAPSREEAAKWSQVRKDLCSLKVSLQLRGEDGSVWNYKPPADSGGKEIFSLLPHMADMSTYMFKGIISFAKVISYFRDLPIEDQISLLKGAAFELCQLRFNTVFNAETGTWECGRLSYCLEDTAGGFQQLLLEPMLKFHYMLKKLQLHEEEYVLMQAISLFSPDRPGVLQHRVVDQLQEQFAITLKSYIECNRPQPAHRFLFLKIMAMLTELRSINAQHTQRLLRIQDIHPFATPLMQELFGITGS
# Outline: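 Agonist mode qHTS: PXR-Luc HepG2 cells plated 5 hr before DMSO-dissolved compounds were pinned in, cultured 24 hr at 37 C, 5% CO2; ONE-Glo luminescence readout.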
# [4] = target: Cytochrome P450 2C9 (Homo sapiens) (UniProt P11712); test: Cytochrome P450 Family 2 Subfamily C Member 9 (CYP2C9) small molecule antagonists: luciferase reporter qHTS assay (AID 1671198); note: nearly all actives have a fitted effect of over 50% in size; note: potency is the fitted concentration of half-maximal effect; for activity change, negative = inhibition: series mostly up to about 120 µM
# Chain of Cytochrome P450 2C9 (Homo sapiens) (P11712 whole entry, looked up): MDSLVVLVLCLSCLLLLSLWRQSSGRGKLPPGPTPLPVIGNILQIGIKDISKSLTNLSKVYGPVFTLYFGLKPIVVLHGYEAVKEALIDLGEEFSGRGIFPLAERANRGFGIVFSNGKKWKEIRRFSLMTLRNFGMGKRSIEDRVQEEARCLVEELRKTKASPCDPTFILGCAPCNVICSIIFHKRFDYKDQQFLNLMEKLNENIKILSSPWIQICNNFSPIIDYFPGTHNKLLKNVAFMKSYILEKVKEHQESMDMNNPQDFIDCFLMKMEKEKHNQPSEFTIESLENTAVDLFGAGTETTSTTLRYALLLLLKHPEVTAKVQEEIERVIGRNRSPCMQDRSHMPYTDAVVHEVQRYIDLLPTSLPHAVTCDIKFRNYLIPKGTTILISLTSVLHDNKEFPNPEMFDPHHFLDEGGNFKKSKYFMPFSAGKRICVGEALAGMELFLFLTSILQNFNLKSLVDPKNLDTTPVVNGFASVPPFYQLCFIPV
# Outline: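 P450-Glo proluciferin substrate with CYP2C9 enzyme; 10 min RT preincubation, then NADPH regeneration 1 h at 37C; luciferin detection reagent 20 min RT, luminescence in relative luminescence units.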
# [5] = target: Cytochrome P450 1A2 (Homo sapiens) (UniProt P05177); test: Cytochrome P450 Family 1 Subfamily A Member 2 (CYP1A2) small molecule antagonists: luciferase reporter qHTS assay (AID 1671199); note: nearly all actives have a fitted effect of over 50% in size; note: potency is the fitted concentration of half-maximal effect; for activity change, negative = inhibition: series mostly up to about 120 µM
# Chain of Cytochrome P450 1A2 (Homo sapiens) (P05177 whole entry, looked up): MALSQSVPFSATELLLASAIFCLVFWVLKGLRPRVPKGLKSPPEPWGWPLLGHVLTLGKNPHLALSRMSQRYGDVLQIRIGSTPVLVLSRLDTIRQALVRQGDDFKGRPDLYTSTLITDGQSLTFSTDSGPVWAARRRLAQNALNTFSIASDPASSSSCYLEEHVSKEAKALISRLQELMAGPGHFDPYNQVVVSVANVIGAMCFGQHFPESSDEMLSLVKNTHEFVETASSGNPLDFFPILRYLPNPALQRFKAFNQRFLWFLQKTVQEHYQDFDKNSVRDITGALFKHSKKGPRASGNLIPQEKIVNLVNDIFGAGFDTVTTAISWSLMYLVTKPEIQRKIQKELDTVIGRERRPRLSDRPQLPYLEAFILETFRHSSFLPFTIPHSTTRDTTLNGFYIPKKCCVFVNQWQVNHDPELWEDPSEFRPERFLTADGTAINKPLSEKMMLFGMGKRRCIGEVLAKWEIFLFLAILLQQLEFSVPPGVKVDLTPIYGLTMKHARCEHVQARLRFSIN
# Outline: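 Inhibition of CYP1A2 conversion of proluciferin to luciferin, detected by luminescence. Reaction run 1 h at room temperature with NADPH regeneration after brief compound preincubation.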
# [6] = target: Voltage-gated inwardly rectifying potassium channel KCNH2 (Homo sapiens) (UniProt Q12809); test: Human Ether-a-go-go-Related Gene (hERG) channel small molecule antagonists: fluorescence cell-based qHTS assay (AID 1671200);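 note: hERG-expressing U2OS cells given a thallium stimulus after FluxOR II dye loading; series mostly up to about 77 µM; nearly all actives have a fitted effect of over 50% in size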
# Chain of Voltage-gated inwardly rectifying potassium channel KCNH2 (Homo sapiens) (Q12809 whole entry, looked up): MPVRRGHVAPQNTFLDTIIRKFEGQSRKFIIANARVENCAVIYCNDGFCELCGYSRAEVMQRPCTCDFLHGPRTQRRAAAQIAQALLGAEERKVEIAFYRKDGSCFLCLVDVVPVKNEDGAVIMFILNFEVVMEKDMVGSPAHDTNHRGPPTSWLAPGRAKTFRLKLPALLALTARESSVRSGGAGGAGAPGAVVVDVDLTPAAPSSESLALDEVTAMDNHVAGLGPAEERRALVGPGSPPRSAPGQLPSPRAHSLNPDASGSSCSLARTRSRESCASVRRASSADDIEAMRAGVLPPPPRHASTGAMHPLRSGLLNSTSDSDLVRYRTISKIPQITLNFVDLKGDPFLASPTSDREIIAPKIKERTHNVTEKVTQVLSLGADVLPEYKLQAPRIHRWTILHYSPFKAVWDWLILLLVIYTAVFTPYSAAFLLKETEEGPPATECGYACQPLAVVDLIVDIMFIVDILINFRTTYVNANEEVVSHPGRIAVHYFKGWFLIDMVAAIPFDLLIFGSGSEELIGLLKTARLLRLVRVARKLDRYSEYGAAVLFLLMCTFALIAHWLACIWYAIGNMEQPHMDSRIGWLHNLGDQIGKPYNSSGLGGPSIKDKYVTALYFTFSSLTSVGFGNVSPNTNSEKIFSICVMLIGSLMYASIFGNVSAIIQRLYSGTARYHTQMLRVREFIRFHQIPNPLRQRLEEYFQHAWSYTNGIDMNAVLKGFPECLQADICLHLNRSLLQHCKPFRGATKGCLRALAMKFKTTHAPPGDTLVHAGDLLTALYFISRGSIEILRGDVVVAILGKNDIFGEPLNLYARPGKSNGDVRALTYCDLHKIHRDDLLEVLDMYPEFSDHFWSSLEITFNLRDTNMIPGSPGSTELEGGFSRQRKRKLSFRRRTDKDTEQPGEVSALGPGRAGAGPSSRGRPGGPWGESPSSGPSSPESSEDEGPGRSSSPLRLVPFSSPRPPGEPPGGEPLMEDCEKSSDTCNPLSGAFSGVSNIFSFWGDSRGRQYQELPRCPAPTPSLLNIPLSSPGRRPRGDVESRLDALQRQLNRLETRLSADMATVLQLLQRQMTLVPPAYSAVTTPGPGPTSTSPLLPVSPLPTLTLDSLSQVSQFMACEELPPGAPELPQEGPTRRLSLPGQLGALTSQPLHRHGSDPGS
# Outline: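 In this thallium-flux screen, overnight-cultured U2OS cells bearing the channel are dye-loaded in darkness for an hour, rested 10 min at room temperature, and then monitored kinetically at 480/540 nm for two minutes post-stimulus.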
# [7] = target: Cytochrome P450 3A4 (Homo sapiens) (UniProt P08684); test: Cytochrome P450 Family 3 Subfamily A Member 4 (CYP3A4) small molecule antagonists: luciferase reporter qHTS assay (AID 1671201); note: nearly all actives have a fitted effect of over 50% in size; note: potency is the fitted concentration of half-maximal effect; for activity change, negative = inhibition: series mostly up to about 120 µM
# Chain of Cytochrome P450 3A4 (Homo sapiens) (P08684 whole entry, looked up): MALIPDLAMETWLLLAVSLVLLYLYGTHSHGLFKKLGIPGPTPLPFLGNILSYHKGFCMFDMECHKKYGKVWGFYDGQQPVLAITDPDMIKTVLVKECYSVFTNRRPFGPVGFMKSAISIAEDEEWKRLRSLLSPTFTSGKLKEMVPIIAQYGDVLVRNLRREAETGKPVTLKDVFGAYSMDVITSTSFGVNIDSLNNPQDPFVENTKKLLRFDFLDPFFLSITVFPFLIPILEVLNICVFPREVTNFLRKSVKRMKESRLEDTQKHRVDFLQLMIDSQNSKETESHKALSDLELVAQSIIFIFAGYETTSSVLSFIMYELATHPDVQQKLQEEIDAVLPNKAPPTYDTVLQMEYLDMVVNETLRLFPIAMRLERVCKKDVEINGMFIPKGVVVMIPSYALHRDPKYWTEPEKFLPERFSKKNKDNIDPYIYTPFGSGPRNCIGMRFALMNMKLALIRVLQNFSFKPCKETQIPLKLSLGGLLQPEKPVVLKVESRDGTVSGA
# Outline: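 CYP3A4 activity was followed with a P450-Glo proluciferin substrate. Test compounds in DMSO were preincubated 10 min; NADPH regeneration then ran 1 h, and light output was read 20 min after detection reagent.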
# [8] = target: Cytochrome P450 2D6 (Homo sapiens) (UniProt P10635); test: Cytochrome P450 Family 2 Subfamily D Member 6 (CYP2D6) small molecule antagonists: luciferase reporter qHTS assay (AID 1671196); note: nearly all actives have a fitted effect of over 50% in size; note: potency is the fitted concentration of half-maximal effect; for activity change, negative = inhibition: series mostly up to about 120 µM
# Chain of Cytochrome P450 2D6 (Homo sapiens) (P10635 whole entry, looked up): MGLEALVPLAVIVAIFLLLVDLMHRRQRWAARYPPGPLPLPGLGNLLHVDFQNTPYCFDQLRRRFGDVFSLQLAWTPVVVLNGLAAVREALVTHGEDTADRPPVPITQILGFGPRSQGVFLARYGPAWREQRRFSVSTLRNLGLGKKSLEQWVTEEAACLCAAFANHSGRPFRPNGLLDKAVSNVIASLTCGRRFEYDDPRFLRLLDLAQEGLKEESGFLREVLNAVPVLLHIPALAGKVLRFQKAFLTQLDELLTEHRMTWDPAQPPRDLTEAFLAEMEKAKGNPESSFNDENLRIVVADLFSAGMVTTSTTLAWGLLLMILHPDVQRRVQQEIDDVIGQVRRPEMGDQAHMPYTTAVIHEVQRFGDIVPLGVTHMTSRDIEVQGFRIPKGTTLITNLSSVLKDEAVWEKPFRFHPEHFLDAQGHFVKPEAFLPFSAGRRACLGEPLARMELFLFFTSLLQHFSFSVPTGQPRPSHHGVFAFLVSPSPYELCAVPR
# Outline: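 P450-Glo format: CYP2D6 converts a proluciferin substrate to luciferin in an NADPH-driven reaction lasting 1 h at room temperature. Light output, proportional to CYP2D6 activity, reflects interference by test chemicals.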
# [9] = target: Cytochrome P450 2C19 (Homo sapiens) (UniProt P33261); test: Cytochrome P450 Family 2 Subfamily C Member 19 (CYP2C19) small molecule antagonists: luciferase reporter qHTS assay (AID 1671197); note: nearly all actives have a fitted effect of over 65% in size; note: potency is the fitted concentration of half-maximal effect; for activity change, negative = inhibition: series mostly up to about 120 µM
# Chain of Cytochrome P450 2C19 (Homo sapiens) (P33261 whole entry, looked up): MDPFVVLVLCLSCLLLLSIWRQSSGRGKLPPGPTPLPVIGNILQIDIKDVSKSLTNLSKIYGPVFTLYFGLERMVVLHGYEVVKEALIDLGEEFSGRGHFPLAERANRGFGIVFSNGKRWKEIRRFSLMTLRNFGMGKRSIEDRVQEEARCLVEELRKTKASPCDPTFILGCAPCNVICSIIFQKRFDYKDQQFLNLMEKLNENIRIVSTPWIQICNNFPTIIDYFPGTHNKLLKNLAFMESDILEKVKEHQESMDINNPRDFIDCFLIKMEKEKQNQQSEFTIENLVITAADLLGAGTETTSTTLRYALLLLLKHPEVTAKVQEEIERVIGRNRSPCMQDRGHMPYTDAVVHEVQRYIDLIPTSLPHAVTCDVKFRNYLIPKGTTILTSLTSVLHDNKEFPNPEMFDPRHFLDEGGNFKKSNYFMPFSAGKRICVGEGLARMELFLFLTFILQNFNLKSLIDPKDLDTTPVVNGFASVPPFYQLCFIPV
# Outline: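 Inhibition of CYP2C19 was scored from loss of luminescence in a P450-Glo proluciferin substrate assay, NADPH-started and run 1 h at 37C, with ketoconazole as positive control.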
# [10] = target: Nuclear receptor subfamily 1 group I member 2 (Rattus norvegicus) (UniProt Q9R1A7); test: Rat pregnane X receptor (rPXR) activation by small molecules, qHTS assay (AID 1346983); details: rPXR luciferase reporter cells, One-Glo luminescence, 24 h; max activation: active compounds read high; note: nearly all actives have a fitted effect of over 20% in size
# Chain of Nuclear receptor subfamily 1 group I member 2 (Rattus norvegicus) (Q9R1A7 whole entry, looked up): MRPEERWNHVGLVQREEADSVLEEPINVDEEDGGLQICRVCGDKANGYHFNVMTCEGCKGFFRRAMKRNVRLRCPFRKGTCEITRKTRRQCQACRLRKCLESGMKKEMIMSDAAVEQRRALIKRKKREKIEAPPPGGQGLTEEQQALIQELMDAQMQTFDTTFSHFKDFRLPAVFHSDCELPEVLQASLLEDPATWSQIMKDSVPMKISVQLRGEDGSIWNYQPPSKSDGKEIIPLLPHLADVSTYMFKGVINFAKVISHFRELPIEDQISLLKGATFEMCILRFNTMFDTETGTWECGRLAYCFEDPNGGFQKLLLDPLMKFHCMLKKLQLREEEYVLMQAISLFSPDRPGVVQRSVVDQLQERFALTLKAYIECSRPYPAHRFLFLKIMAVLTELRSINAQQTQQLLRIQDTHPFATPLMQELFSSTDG
# Outline: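 Cell-based rPXR activation assay: rPXR cells, 2,000 per well, rested 5hr at 37 C, then exposed to compounds in DMSO for 24 hr at 37 C. Luciferase activity read by One-Glo luminescence after 30 min at room temperature.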
structure (smiles),measurement,setting,value
C=CC(=O)OCC(Br)CBr (stereo not given),Potency,[1],inactive
same,Potency,[2],inactive
same,Potency,[3],inactive
same,Potency,[4],inactive
same,Potency,[5],inactive
same,Potency,[6],inactive
same,Potency,[7],inactive
CCN(CC)c1ccc2c(c1)Oc1cc(N(CC)CC)ccc1C21OC(=O)c2ccccc21,Potency,[1],inactive
same,Potency,[2],5.31 µM (active)
same,Potency,[3],26.6 µM (active)
same,Potency,[4],15.5 µM (active)
same,Potency,[6],inactive
same,Potency,[7],11 µM (active)
Nc1ccc(Cl)c([N+](=O)[O-])c1,Potency,[1],inactive
same,Potency,[2],inactive
same,Potency,[8],inactive
same,Potency,[9],inactive
same,Potency,[5],31.7 µM (active)
same,Potency,[6],inactive
same,Potency,[7],inactive
CSc1ccc(O)cc1C,Potency,[1],inactive
same,Potency,[2],inactive
same,Potency,[8],inactive
same,Potency,[5],63.3 µM (active)
same,Potency,[6],inactive
CC(C)=CCC[C@H](C)CC=O,Potency,[1],inactive
same,Potency,[2],inactive
same,Potency,[6],inactive
CCN(CC)c1ccc(C=O)cc1,Potency,[1],inactive
same,Potency,[2],inactive
same,Potency,[8],inactive
same,Potency,[9],15.9 µM (active)
same,Potency,[4],inactive
same,Potency,[5],5.64 µM (active)
same,Potency,[6],inactive
same,Potency,[7],inactive
CCCCC/C=C\C=C\C(=O)OCC,Potency,[1],inactive
same,Potency,[2],inactive
same,Potency,[3],63.7 µM (active)
same,Potency,[4],13.2 µM (active)
same,Potency,[5],37.1 µM (active)
same,Potency,[7],16.6 µM (active)
O=C1OC(=O)c2cc(-c3ccc4c(c3)C(=O)OC4=O)ccc21,Potency,[1],inactive
same,Potency,[2],inactive
same,Potency,[8],inactive
same,Potency,[9],8.94 µM (active)
same,Potency,[4],inactive
same,Potency,[5],35.6 µM (active)
same,Potency,[6],inactive
same,Potency,[7],inactive
C/C(=C\c1ccc(C(=O)O)cc1)c1ccc2c(c1)C(C)(C)CCC2(C)C,Potency,[1],inactive
same,Potency,[2],inactive
same,Potency,[3],inactive
same,Potency,[4],inactive
same,Potency,[5],inactive
same,Potency,[6],inactive
same,Potency,[7],inactive
CCCCCc1ccc(O)cc1,Potency,[1],inactive
same,Potency,[2],inactive
same,Potency,[4],63.3 µM (active)
same,Potency,[5],63.3 µM (active)
same,Potency,[6],inactive
same,Potency,[7],inactive
Nc1c(Br)cc([N+](=O)[O-])cc1Br,Potency,[1],inactive
same,Potency,[2],inactive
same,Potency,[8],inactive
same,Potency,[9],79.6 µM (active)
same,Potency,[4],inactive
same,Potency,[5],1.78 µM (active)
same,Potency,[6],inactive
same,Potency,[7],inactive
CC(C)C(=O)C(C)C,Potency,[1],inactive
same,Potency,[2],inactive
same,Potency,[3],inactive
same,Potency,[4],inactive
same,Potency,[5],inactive
same,Potency,[6],inactive
same,Potency,[7],inactive
COc1ccc(OC)c(N=Nc2c(O)ccc3ccccc23)c1,Potency,[1],inactive
same,Potency,[2],27.3 µM (active)
same,Potency,[3],9.69 µM (active)
same,Potency,[4],6.33 µM (active)
same,Potency,[5],0.894 µM (active)
same,Potency,[6],inactive
same,Potency,[7],2.83 µM (active)
CCCCCCCCCCCCCCCCCCNC(=O)OC1CCN(C(=O)OC[C@H](COC(=O)N(Cc2cccc[n+]2CC)C(=O)c2ccccc2OC)OC)CC1,Potency,[1],inactive
same,Potency,[3],inactive
same,Potency,[8],27.5 µM (active)
same,Potency,[9],43.6 µM (active)
same,Potency,[4],30.9 µM (active)
same,Potency,[5],inactive
CCCC(=O)c1cc(O)c(O)cc1O,Potency,[1],inactive
same,Potency,[2],40.9 µM (active)
same,Potency,[9],20 µM (active)
same,Potency,[4],26.7 µM (active)
same,Potency,[5],37.7 µM (active)
same,Potency,[6],inactive
C=Cc1ccc(O)c(OC)c1,Potency,[1],inactive
same,Potency,[2],inactive
same,Potency,[4],31.7 µM (active)
same,Potency,[5],35.6 µM (active)
same,Potency,[6],inactive
same,Potency,[7],20 µM (active)
Cc1cc(F)ccc1-c1cc(N2CC[C@@H](O)[C@H]2CO)ncc1N(C)C(=O)C(C)(C)c1cc(C(F)(F)F)cc(C(F)(F)F)c1,Potency,[1],38 µM (active)
same,Potency,[2],38 µM (active)
same,Potency,[3],17 µM (active)
same,Potency,[4],22.1 µM (active)
same,Potency,[6],inactive
same,Potency,[7],3.12 µM (active)
NC(=O)c1ccccc1Cl,Potency,[1],inactive
same,Potency,[2],inactive
same,Potency,[3],inactive
same,Potency,[4],inactive
same,Potency,[5],inactive
same,Potency,[6],inactive
same,Potency,[7],inactive
COc1cc2ncnc(Nc3cccc(Cl)c3)c2cc1OC,caspase-3/7 activation,[1],-2.78% [at 19 µM]
same,"activity change, negative = cytotoxicity",[2],-10% [at 19 µM]
same,"activity change, negative = inhibition",[6],7% [at 15.8 µM]
CN1CC[C@H](c2c(O)cc(O)c3c(=O)cc(-c4ccccc4Cl)oc23)[C@H](O)C1,Potency,[1],0.266 µM (active)
same,Potency,[2],0.335 µM (active)
same,Potency,[3],0.106 µM (active)
same,Potency,[9],inactive
same,Potency,[5],inactive
same,Potency,[7],inactive
O[Si](c1ccccc1)(c1ccccc1)c1ccccc1,Potency,[1],inactive
same,Potency,[3],27.3 µM (active)
same,Potency,[8],inactive
same,Potency,[9],0.502 µM (active)
same,Potency,[4],0.564 µM (active)
same,Potency,[5],inactive
same,Potency,[7],inactive
c1ccc2c(c1)-c1ccc3ccc4cccc5cc-2c1c3c45,Potency,[1],inactive
same,Potency,[3],inactive
same,Potency,[8],inactive
same,Potency,[9],inactive
same,Potency,[5],0.219 µM (active)
same,Potency,[6],inactive
same,Potency,[7],inactive
CC(Cc1ccc(O)c(O)c1)C(C)Cc1ccc(O)c(O)c1 (stereo not given),Potency,[1],inactive
same,Potency,[3],21.7 µM (active)
same,Potency,[8],inactive
same,Potency,[9],35.6 µM (active)
same,Potency,[4],12.6 µM (active)
same,Potency,[5],inactive
same,Potency,[7],35.6 µM (active)
CN(C)CCOc1ccc(/C(=C(/CCCl)c2ccccc2)c2ccccc2)cc1,Potency,[1],51 µM (active)
same,Potency,[2],57.2 µM (active)
same,max activation,[10],-3.02%
same,Potency,[9],52.8 µM (active)
